Hits are enriched below; roughly 3.8% of the tested compounds scored in any of these assays.
VDR inhibitor: inhibitors of human vitamin D receptor; Potency, µM, usual class: inhibitors; P11473; 400,000 compounds, 0.93% hits; VDR-SRC2-3 peptide fluorescence polarization, 2 h
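After 23 nl compound addition and a short centrifugation, plates sat for 2 hours at ambient temperature; polarization of fluorescence then indicated loss of VDR binding to peptide SRC2-3.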
TrxR1 substrate: is turned over as a substrate by rat TrxR1; O89049; purified TrxR1 substrate turnover, NADPH consumption readout; Potency, µM (highest dose often 114 µM); 390,000 compounds, 0.01% hits; AID 588456; further: nearly all actives have a fitted effect of over 50% in size
Target sequence (O89049 whole entry, looked up): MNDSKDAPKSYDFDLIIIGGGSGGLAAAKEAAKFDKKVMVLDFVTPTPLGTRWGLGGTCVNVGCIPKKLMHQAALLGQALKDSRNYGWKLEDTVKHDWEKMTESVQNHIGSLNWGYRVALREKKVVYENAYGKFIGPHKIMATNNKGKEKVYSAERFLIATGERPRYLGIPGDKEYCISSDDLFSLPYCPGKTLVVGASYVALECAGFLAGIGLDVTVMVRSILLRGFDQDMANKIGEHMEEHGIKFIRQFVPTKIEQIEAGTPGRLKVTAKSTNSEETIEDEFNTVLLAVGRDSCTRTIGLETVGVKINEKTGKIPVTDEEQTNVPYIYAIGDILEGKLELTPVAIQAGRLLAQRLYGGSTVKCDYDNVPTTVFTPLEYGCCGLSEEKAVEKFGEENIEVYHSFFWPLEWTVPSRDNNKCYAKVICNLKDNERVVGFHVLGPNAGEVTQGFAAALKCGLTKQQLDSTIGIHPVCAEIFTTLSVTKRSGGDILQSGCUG
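Rat TrxR1, dispensed at 90 nM, was prereduced with 400 uM NADPH (final) for 5 min at ~22 deg C, then incubated with compound 15 min before 400 uM selenite. A first-read NADPH fluorescence drop versus no-compound background flagged substrates.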
TrxR1 inh: blocks rat thioredoxin reductase 1; O89049; recombinant rTrxR1, NADPH fluorescence consumption, selenite substrate; 390,000 compounds, 1% hits; Potency, µM (titrated, usually from 114 µM), actives largely listed as inhibitors; further: nearly all actives have a fitted effect of over 65% in size
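Rat TrxR1 (90 nM in the dispensed reagent) was pre-reduced with 400 uM NADPH for 5 min at room temperature, then incubated with compound for 15 min. After 400 uM selenite was added, NADPH fluorescence (Ex 340/Em 450 nm) was followed for 8 min.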
Sfp inh: inhibitors of Bacillus subtilis Sfp phosphopantetheinyl transferase. Potency, µM, most hits filed as inhibitors. Biochemical Sfp PPTase activity, qHTS. Q9F4F7. 310,000 compounds, 3.5% hits;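 further: the enzyme is Sfp with the accession as filed and its product quenches rhodamine fluorescence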
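Step 1, compound plus 15 nM Sfp-PPTase, 15 min, room temperature. Step 2, add rhodamine-CoA (5 uM) and BHQ-2-YbbR (12.5 uM). Step 3, read 525/598 nm fluorescence at 0 and 30 min.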
GLS inhibitor: blocks human kidney-isoform glutaminase activity | GLS enzymatic activity, qHTS titration | AID 624170 | O94925 | 410,000 compounds, 0.21% hits | Potency, µM (doses to about 45.5 µM), hits mostly inhibitors
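Compounds were pin-transferred onto hKGA, after which L-glutamine (1 mM solution) and a detection mix of glutamate oxidase, HRP and Amplex Red were added. Initial and 30 min RT fluorescence reads were collected.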
GCN5L2 inh: inhibitors of human GCN5L2 histone acetyltransferase | 390,000 compounds, 0.21% hits | Potency, µM (series often up to 58.9 µM), most hits filed as inhibitors | GCN5L2 HAT assay, ThioGlo1 CoA-SH fluorescence | Q92830
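Titration-based screen in which CoA formation is detected via maleimide probe ThioGlo1 (50uM) turning fluorescent on thiol reaction; substrates H3(1-25) 75uM and acetyl-CoA 70uM, GCN5L2 20nM, 20 min incubation at room temperature.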
Large screens that a line does not name were inactive; ! = a repeat was not active. The call rests on the fitted dose curve; in most records, active means well fitted curve in the direction sought with a large enough effect; inconclusive means small, poorly fitted or top-dose-only effect, or another doubt; inactive means no such curve, though single readings can be large; an effect the other way counts as inactive or inconclusive.

Oc1ccc2oc3c(c2c1C=NCc1ccncc1)CCCC3	Sfp inh 50µM
COc1ccc2[nH]c(=O)cc(C(=O)O)c2c1	GLS inhibitor 14µM
CCOc1ccc(-n2c(C)cc(C(=O)CCl)c2C)cc1	VDR inhibitor 50.1µM, TrxR1 inh inconclusive
Cc1ccc(SCc2[nH]nc3c2C2(C(=O)Nc4ccc([N+](=O)[O-])cc42)C(C#N)=C(N)O3)cc1 (stereo not drawn)	none
CCOC(=O)c1c(NC(=O)CSc2nnc(C)s2)sc2c1CCN(C)C2	Sfp inh 18µM, GLS inhibitor inconclusive
COc1cc(SSc2cc(OC)cc([N+](=O)[O-])c2N)c(N)c([N+](=O)[O-])c1	VDR inhibitor 7.94µM, Sfp inh 2.51µM, GLS inhibitor inconclusive, GCN5L2 inh 15.8µM
COc1cc(C)c2c(c1C=O)Oc1c(c(C)c(O)c3c1C(O)OC3=O)OC2=O (stereo not drawn)	VDR inhibitor 45µM, Sfp inh inconclusive
Cc1ccc(C(C2=C(O)CC(C)(C)CC2=O)C2C(=O)CC(C)(C)CC2=O)o1 (stereo not drawn)	VDR inhibitor 50.1µM, TrxR1 inh inconclusive
COC(=O)c1ccc2c(c1)NC(=O)C(N1CCOCC1)S2 (stereo not drawn)	none
Cc1ccc(/C=C/C(=O)Nc2sc(C)c(C)c2C(=O)OC(C)C)o1	TrxR1 inh inconclusive, Sfp inh inconclusive
C=C(CN(C)C)C(=O)c1cc(C)ccc1C	VDR inhibitor 44.7µM, TrxR1 inh 1.78µM (no result: Sfp inh, GCN5L2 inh)
Fc1ccc(NC(=S)Nc2cccc3cnccc23)cc1	TrxR1 inh inconclusive, Sfp inh 2.82µM, GLS inhibitor inconclusive
CCOC(=O)c1cnc2ccc(OCC)cc2c1NCc1ccccc1	Sfp inh 31.6µM
Oc1ccc(/C=N/n2c(-c3ccccc3)n[nH]c2=S)cc1	GLS inhibitor 16µM
Cc1ccc(/C=C2/NC(=O)N(c3ccccc3)C2=O)o1	VDR inhibitor inconclusive, TrxR1 inh 50µM, Sfp inh 25µM, GCN5L2 inh inconclusive
O=C(C1=C(O)C(=O)N(c2nc3ccc(Cl)cc3s2)C1c1ccco1)c1ccco1 (stereo not drawn)	VDR inhibitor inconclusive, TrxR1 inh inconclusive, GLS inhibitor 17.8µM, GCN5L2 inh inconclusive (no result: Sfp inh)
O=[N+]([O-])c1ccc(/C=N/NC(=S)Nc2ccccc2)o1	TrxR1 inh 18µM, Sfp inh inconclusive
Cc1cc(C)c2sc(C)[n+](CCCS(=O)(=O)[O-])c2c1	VDR inhibitor inconclusive, Sfp inh 2.51µM
CN1C(=O)/C(=C2\SC(N)=NC2=O)c2ccccc21	Sfp inh 56.2µM
COc1cc(OC)c(/C=C/c2ccccn2)c(OC)c1	none (no result: VDR inhibitor, Sfp inh, GLS inhibitor, GCN5L2 inh)
N#C/C(=C/c1ccc(N2CCCCCC2)o1)c1ccc(F)cc1	VDR inhibitor inconclusive, TrxR1 inh 5µM (no result: Sfp inh, GCN5L2 inh)
[O-]/C(=C(\C(=S)NCc1ccc2c(c1)OCO2)[n+]1ccccc1)c1ccc(Cl)s1	VDR inhibitor inconclusive, Sfp inh 40µM
CCOC(=O)c1ccccc1NC(=O)c1ccccc1SC	none
Oc1ccc(OCc2ccccc2)cc1	none (no result: TrxR1 substrate, TrxR1 inh)
COc1ccc(Br)cc1/C=N/N1C(=O)CSC1=S	TrxR1 inh inconclusive, GLS inhibitor 20µM
O=C1CNC(=S)N1CCOc1ccccc1	none
COc1ccc(C(C)=O)cc1CSc1nc(NCc2ccccc2)c2ccccc2n1	none (no result: Sfp inh)
Cc1cc(N2CCN(C)CC2)nc(=S)[nH]1	Sfp inh 50.1µM
CCN1C(=O)/C(=C/c2ccc(C)o2)N(C)C1=S	VDR inhibitor inconclusive, TrxR1 inh 32µM, Sfp inh 6.3µM
O=[N+]([O-])c1ccc(/C=N\NS(=O)(=O)c2ccc(F)cc2)o1	TrxR1 inh 32µM, Sfp inh inconclusive
CN(CCO)c1cc(N2CCCCC2)c2nonc2c1[N+](=O)[O-]	TrxR1 inh 44.7µM
COc1cccc(NC(=O)CC2S/C(=N\S(=O)(=O)c3ccccc3)N(c3ccccc3)C2=O)c1 (stereo not drawn)	none
CC(C)OC(=O)c1cc(-c2ccc(C=O)o2)ccc1Cl	none
COCCn1c(SCC(=O)c2ccc(Cl)cc2)nnc1C(C)C	VDR inhibitor inconclusive, TrxR1 inh 6.3µM, Sfp inh 79µM
Cc1ccc(C(=O)COC(=O)COc2ccccc2[N+](=O)[O-])s1	TrxR1 inh inconclusive (no result: Sfp inh)
Cc1cc(NC(=O)c2ccc(F)cc2)no1	none
CC1(C)CC(=O)c2sc(NS(=O)(=O)c3cc(Cl)ccc3Cl)nc2C1	GLS inhibitor inconclusive
Oc1ccc(CNc2ccc(F)cc2)c2cccnc12	VDR inhibitor inconclusive, TrxR1 inh 0.63µM
CCc1c(C)c(C#N)c2nc3ccccc3n2c1NC	none
C=CCn1c(SCc2nc3ccccc3c(=O)[nH]2)nc2scc(C3CC3)c2c1=O	Sfp inh 56.2µM
CC(=O)c1ccc(OCc2cc(C(=O)N(C)Cc3ccon3)no2)cc1	none
CCCC(=O)Nc1nc2ccc(OCC)cc2s1	none
O=C(CCl)Nc1ccc(N=Nc2ccccc2)cc1	Sfp inh inconclusive
CCCCCCCN(C(=O)CCl)c1ccccc1C	TrxR1 inh 79µM
Cc1cc(Cl)n2c(nc3ccccc32)c1C#N	VDR inhibitor 39.8µM, TrxR1 inh 7.08µM
Cc1cc2cc(CN(Cc3ccco3)S(=O)(=O)c3c(C)ccc4nsnc34)c(=O)[nH]c2cc1C	TrxR1 inh inconclusive, Sfp inh 50µM
CC(C)Cc1nnc(NC(=O)CCC(=O)N2CCN(Cc3ccc(F)cc3)CC2)s1	none
CN(Cc1ccon1)C(=O)CC1C(=O)NCCN1Cc1cccc(F)c1F (stereo not drawn)	TrxR1 inh inconclusive, GCN5L2 inh inconclusive
Nc1c(C(=O)Nc2ccc(F)cc2)sc2nc(-c3ccco3)ccc12	TrxR1 inh inconclusive, Sfp inh 7.9µM
CC(NC(=O)/C=C/c1ccco1)c1nc2ccccc2n1Cc1c(Cl)cccc1Cl (stereo not drawn)	TrxR1 inh inconclusive, Sfp inh 50.1µM
COc1ccc(NC(=O)N(C)C[C@H]2OCc3cnnn3CCCC(=O)N([C@H](C)CO)C[C@@H]2C)cc1	none (no result: VDR inhibitor, TrxR1 substrate, TrxR1 inh, Sfp inh, GCN5L2 inh)
CN(C)/C=C/C(=O)c1cnc(-c2ccccc2Cl)s1	none
CCOC(=O)c1c(C(=O)OCC)c(C)n(CCc2ccccc2)c1C	none
CCSc1ncc(Cl)c(C(=O)N(Cc2ccccc2)Cc2ccco2)n1	none (no result: Sfp inh)
Cc1cccc(CN2CCN(CC(=O)O)C2=O)c1	Sfp inh 89.1µM, GCN5L2 inh inconclusive
O=C(O)Cc1sc(Nc2ccc(F)cc2)nc1-c1cccs1	VDR inhibitor inconclusive, Sfp inh 22.4µM
